Bioassay records as filed in PubChem.
A selection: hits, their analogues and other compounds. The true share with any hit is near 0.87%.
FEN1 inh-1: blocks human flap endonuclease 1 | P39748 | Recombinant FEN1 flap cleavage, fluorescence, 15 min | Potency, µM (top dose mostly 114 µM), for the others: at the highest dose activity change, negative = inhibition, hits mostly inhibitors | 390,000 tested, 0.35% active | AID 588795; also: % is scaled to controls: 0 for no effect and ±100 for the full control effect; nearly all actives have a fitted effect of over 65% in size
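With each library titrated from low to high concentration, compounds met 10 nM FEN1 for 15 min at room temperature before 50 nM substrate was added; readings at 0 and 15 min fed four-parameter Hill curve fits.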
APE1 inh: APE1 (human) endonuclease inhibition; P27695; recombinant APE1, TAMRA/BHQ-2 abasic DNA cleavage fluorescence; Potency, µM (highest dose often 65.8 µM), for inactives: at the highest dose activity change, negative = inhibition, usual class: inhibitors; 350,000 tested, 0.35% active;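 also: plate controls were vehicle for no effect and reference inhibitor for full effect; nearly all actives have a fitted effect of over 55% in size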
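APE1 at 0.75 nM preincubated 15 min at room temperature with compound. Reaction then started with 50 nM double-stranded THF-abasic substrate labelled with TAMRA/BHQ-2, and 525/598 nm fluorescence read kinetically. Activity taken as third-minus-first read difference, normalized to DMSO and NSC13755 controls.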
BLM helicase inh-1: blocks DNA unwinding by human BLM helicase; recombinant BLM DNA unwinding, fluorescence dequenching; AID 2528; Potency, µM (doses to about 56.1 µM), inactives show top-dose activity change, negative = inhibition, usual class: inhibitors; P54132; 350,000 tested, 0.2% active;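 also: plate controls were vehicle for no effect and no enzyme for full effect; nearly all actives have a fitted effect of over 35% in size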
RECQ1 inh-1: inhibitors of human RECQ1 DNA helicase; Potency, µM (doses to about 57.3 µM), for inactives: top-dose activity, negative = inhibition, usual class: inhibitors; RECQ1 DNA unwinding, red fluorescence kinetic read; AID 2549; 240,000 tested, 0.54% active; P46063;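 also: plate controls were vehicle for no effect and no enzyme for full effect; nearly all actives have a fitted effect of over 30% in size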
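RECQ1T1 50 nM; forked duplex (20 bp + 30-nt ss tails) 200 nM, ATP 2 mM final; pH 8.0, 2 mM MgCl2, 2.5 ug/ml poly(dI-dC); 15 min compound preincubation; discontinuous kinetic read over 2 h at RT.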
WRN helicase inh-1: blocks human WRN helicase | Potency, µM (top dose mostly 114 µM), inactives show at the highest dose activity change, negative = inhibition, usual class: inhibitors | Q14191 | 360,000 tested, 0.46% active | AID 651768 | WRN helicase unwinding, fluorescent forked duplex, kinetic; also: % is scaled to controls: 0 for no effect and ±100 for the full control effect; nearly all actives have a fitted effect of over 55% in size
Target sequence (Q14191 whole entry, looked up): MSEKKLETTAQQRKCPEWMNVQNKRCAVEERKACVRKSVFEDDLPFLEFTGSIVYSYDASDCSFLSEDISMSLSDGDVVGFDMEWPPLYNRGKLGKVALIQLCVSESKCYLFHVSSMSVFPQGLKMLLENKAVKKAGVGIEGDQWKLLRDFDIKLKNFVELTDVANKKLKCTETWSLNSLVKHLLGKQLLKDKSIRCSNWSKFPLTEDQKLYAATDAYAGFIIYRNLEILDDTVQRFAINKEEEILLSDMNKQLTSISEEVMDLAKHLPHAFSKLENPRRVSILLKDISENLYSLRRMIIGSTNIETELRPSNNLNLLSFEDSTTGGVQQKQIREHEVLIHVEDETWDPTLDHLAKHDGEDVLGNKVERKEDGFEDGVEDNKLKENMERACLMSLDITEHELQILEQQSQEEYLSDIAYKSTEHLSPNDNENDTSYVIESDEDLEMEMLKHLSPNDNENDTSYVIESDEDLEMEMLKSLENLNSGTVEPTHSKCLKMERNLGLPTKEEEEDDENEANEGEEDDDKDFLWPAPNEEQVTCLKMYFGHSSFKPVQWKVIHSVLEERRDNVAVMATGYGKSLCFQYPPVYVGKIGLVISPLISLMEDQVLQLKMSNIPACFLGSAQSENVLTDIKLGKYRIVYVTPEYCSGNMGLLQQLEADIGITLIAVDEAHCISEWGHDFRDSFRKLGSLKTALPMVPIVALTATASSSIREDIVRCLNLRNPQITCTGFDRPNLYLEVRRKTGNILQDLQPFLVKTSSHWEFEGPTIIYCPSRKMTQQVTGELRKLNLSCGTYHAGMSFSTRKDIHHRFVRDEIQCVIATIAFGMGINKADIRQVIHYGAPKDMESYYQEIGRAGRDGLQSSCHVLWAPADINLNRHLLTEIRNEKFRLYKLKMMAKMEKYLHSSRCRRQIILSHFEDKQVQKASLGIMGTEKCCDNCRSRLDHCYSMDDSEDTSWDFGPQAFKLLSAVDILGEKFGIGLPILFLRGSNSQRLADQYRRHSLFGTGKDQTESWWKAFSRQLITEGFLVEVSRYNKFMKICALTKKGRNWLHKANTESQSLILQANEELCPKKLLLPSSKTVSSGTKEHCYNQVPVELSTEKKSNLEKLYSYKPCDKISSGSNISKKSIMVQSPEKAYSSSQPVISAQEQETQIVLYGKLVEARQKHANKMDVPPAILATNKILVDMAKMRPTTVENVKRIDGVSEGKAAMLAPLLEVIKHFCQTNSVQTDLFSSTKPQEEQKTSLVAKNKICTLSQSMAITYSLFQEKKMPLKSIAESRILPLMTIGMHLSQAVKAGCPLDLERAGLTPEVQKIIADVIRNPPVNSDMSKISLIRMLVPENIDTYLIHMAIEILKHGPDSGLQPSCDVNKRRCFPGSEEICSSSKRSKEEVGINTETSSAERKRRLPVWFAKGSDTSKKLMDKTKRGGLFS
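Screening of the MLSMR collection measured strand separation of a quenched forked DNA duplex (100 nM) by 20 nM WRN with 2 mM ATP, all final. Compounds were preincubated with enzyme 15 min at room temperature.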
RECQ1 inh conf: confirmation of human RECQ1 helicase inhibitors | shares compounds with RECQ1 inh-1 | RECQ1 helicase DNA unwinding, fluorescence | Potency, µM (series often up to 229 µM), without a hit: top-dose activity change, negative = inhibition, most hits filed as inhibitors | 610 tested, 28% active; also: % is scaled to controls: 0 for no effect and ±100 for the full control effect; nearly all actives have a fitted effect of over 45% in size
RECQ1 ADP FP: counter-screen for RECQ1 inhibitors: ADP displacement. shares compounds with RECQ1 inh-1. ADP fluorescence polarization displacement counterscreen. Potency, µM (series often up to 228 µM), without a hit: top-dose activity change, negative = inhibition, usual class: inhibitors. 530 tested, 27% active; also: % is scaled to controls: 0 for no effect and ±100 for the full control effect; nearly all actives have a fitted effect of over 45% in size
RECQ1 inh-2: blocks human RECQ1 DNA unwinding. AID 504841. 1,100 tested, 15% active. Potency, µM (doses to about 119 µM), without a hit: top-dose activity, negative = inhibition, usual class: inhibitors. shares compounds with RECQ1 inh-1. recombinant RECQ1 DNA unwinding, red fluorescence; also: % is scaled to controls: 0 for no effect and ±100 for the full control effect; nearly all actives have a fitted effect of over 50% in size
FEN1 inh-2: confirmation of human FEN1 inhibitors | Potency, µM, actives largely listed as inhibitors | AID 720498 | shares compounds with FEN1 inh-1 | FEN1 flap cleavage, TAMRA/BHQ2 fluorogenic DNA substrate | 880 tested, 79% active; also: nearly all actives have a fitted effect of over 60% in size
WRN helicase inh-2: WRN helicase inhibition, cherry-pick retest. shares compounds with WRN helicase inh-1. WRN helicase DNA unwinding, fluorescence kinetic. Potency, µM (top dose mostly 57.1 µM), for the others: top-dose activity, negative = inhibition, actives largely listed as inhibitors. 610 tested, 63% active. AID 720497; also: nearly all actives have a fitted effect of over 65% in size
TO displacement: binds DNA, flagged in WRN inhibitor counterscreen; 610 tested, 10% active; thiazole orange DNA binding displacement, fluorescence; Potency, µM (series often up to 57.1 µM), inactives show at the top dose activity change, negative = inhibition, usual class: inhibitors; shares compounds with WRN helicase inh-1; AID 720499;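 also: drop in dye fluorescence marks compound binding to DNA; % is scaled to controls: 0 for no effect and ±100 for the full control effect; nearly all actives have a fitted effect of over 60% in size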
BLM helicase inh-2: BLM helicase inhibition, WRN selectivity check; shares compounds with WRN helicase inh-1; Recombinant BLM helicase DNA unwinding, red fluorescence; Potency, µM (top dose mostly 57.1 µM), for inactives: at the top dose activity change, negative = inhibition, usual class: inhibitors; 610 tested, 60% active; AID 720503; also: nearly all actives have a fitted effect of over 60% in size
* marks the source's active call; other numbers are inactive results; [ ] = dose if it differs, or a comment. Calls follow the shape of the dose curve; as a rule, active = well fitted curve in the direction sought with a large enough effect; inconclusive = small, poorly fitted or top-dose-only effect, or another doubt; inactive = no such curve, though single readings can be large; an effect the other way counts as inactive or inconclusive. Potency is read from the fitted curve at half-maximal effect.

How did Cc1cc(C)c(S(=O)(=O)NCc2csc(-c3ccccc3)n2)c(C)c1 do in these assays?
FEN1 inh-1: -22.7%; BLM helicase inh-1: -9.3%

Results for Cc1cc(C)cc(NS(=O)(=O)c2ccc(-c3cc(C)no3)cc2)c1 ?
FEN1 inh-1: 2.9%; BLM helicase inh-1: -7.3%

What do the screens show for `COc1cc(/C=C2\SC(=S)N(NC(=O)c3ccncc3)C2=O)ccc1O`?
FEN1 inh-1: inconclusive; APE1 inh: inconclusive; BLM helicase inh-1: -13.9%; RECQ1 inh-1: 14.1µM*; WRN helicase inh-1: 50.1µM*; RECQ1 inh conf: 50.1µM*; RECQ1 ADP FP: 78.7%[91.9 µM]; FEN1 inh-2: 75.7*

Results for Oc1ccc(Nc2ccc3ccccc3c2)cc1 ?
FEN1 inh-1: -3.2%; WRN helicase inh-1: inconclusive; WRN helicase inh-2: -23.0%; TO displacement: inconclusive; BLM helicase inh-2: inconclusive

How did Cc1nn(C)c(C)c1S(=O)(=O)N(CC(=O)NCCc1ccc(Cl)cc1)c1ccc(C(C)C)cc1 do in these assays?
FEN1 inh-1: 1.2%; BLM helicase inh-1: -5.9%

What do the screens show for `N#C/C(=C\c1ccc(-c2ccc(C(=O)O)cc2)o1)c1nc2ccccc2[nH]1`?
FEN1 inh-1: 44.7µM*; APE1 inh: inconclusive; BLM helicase inh-1: -13.2%; RECQ1 inh-1: inconclusive; WRN helicase inh-1: inconclusive; RECQ1 inh-2: inconclusive; WRN helicase inh-2: 19.2µM*; TO displacement: 179.1%; BLM helicase inh-2: 24.1µM*

Results for O=C1NC(=Nc2ccccc2)/C(=C/c2ccco2)S1 ?
FEN1 inh-1: 1.0%; APE1 inh: -3.9%; BLM helicase inh-1: -21.3%; RECQ1 inh-1: -1.8%; WRN helicase inh-1: -3.6%

What do the screens show for `CC(=O)Nc1ccc(-n2nnnc2SCC(=O)Nc2cccc(NC(=O)c3ccco3)c2)cc1`?
FEN1 inh-1: inconclusive; APE1 inh: inconclusive; BLM helicase inh-1: -23.2%; RECQ1 inh-1: inconclusive; WRN helicase inh-1: 8.7%; RECQ1 inh-2: inconclusive; FEN1 inh-2: inconclusive

Results for C[C@@]12CC[C@@H]3c4ccc(O)cc4CC[C@H]3[C@H]1CC[C@H]2O ?
APE1 inh: 3.6%[21 µM]; BLM helicase inh-1: -6.5%[21.4 µM]; RECQ1 inh-1: inactive

How did CCN(CC)c1ccc(-c2nc(-c3ccco3)no2)cc1[N+](=O)[O-] do in these assays?
FEN1 inh-1: -17.2%; BLM helicase inh-1: -7.2%

Results for O=C1NC(=O)/C(=C\c2ccc(O)cc2O)S1 ?
FEN1 inh-1: 15.8µM*; APE1 inh: 3.98µM*; BLM helicase inh-1: -22.7%; RECQ1 inh-1: 22.4µM*; WRN helicase inh-1: 35.5µM*; RECQ1 inh-2: 12.6µM*; FEN1 inh-2: 67.5*

Results for CN1CCc2c(sc(/N=C/c3c[nH]c4ccccc34)c2C#N)C1 ?
FEN1 inh-1: inconclusive; APE1 inh: -5.7%; BLM helicase inh-1: 3.6%; RECQ1 inh-1: inconclusive; WRN helicase inh-1: -17.0%; FEN1 inh-2: inconclusive

What do the screens show for `COc1ccc2c(c1)C=C/C2=C\c1ccc(N(C)C)cc1`?
FEN1 inh-1: -20.3%

Results for Cc1ccc(S(=O)(=O)c2ccc([N+](=O)[O-])cn2)cc1 ?
FEN1 inh-1: -20.6%; APE1 inh: 24.6%; BLM helicase inh-1: -2.9%; WRN helicase inh-1: inconclusive; WRN helicase inh-2: -11.8%; TO displacement: -11.0%; BLM helicase inh-2: -1.8%

What do the screens show for `O=S(=O)(Nc1nc(-c2sccc2Cl)cs1)c1cc(Cl)ccc1Cl`?
FEN1 inh-1: -32.8%; APE1 inh: -0.9%; BLM helicase inh-1: -14.4%; RECQ1 inh-1: inconclusive; WRN helicase inh-1: inconclusive; RECQ1 inh-2: inconclusive

How did CCCCN(CCCC)CCNC(=O)Cn1nc(CC)n2c(cc3sccc32)c1=O do in these assays?
FEN1 inh-1: 6.0%; BLM helicase inh-1: 2.4%

What do the screens show for `CCOC(=O)c1c(-c2ccc(F)cc2)csc1NC(=O)CN1C(=O)NC2(CCCCC2C)C1=O` (centres undefined)?
FEN1 inh-1: inconclusive; APE1 inh: -0.9%; BLM helicase inh-1: -2.8%; RECQ1 inh-1: inactive; WRN helicase inh-1: inconclusive; WRN helicase inh-2: -6.9%; TO displacement: -4.5%; BLM helicase inh-2: -12.2%

Results for Cc1ccc(-n2nc(-c3ccco3)cc2C(=O)O)c(C)c1 ?
FEN1 inh-1: -5.1%; APE1 inh: inconclusive; BLM helicase inh-1: -16.4%; RECQ1 inh-1: 20µM*; WRN helicase inh-1: inconclusive; RECQ1 inh-2: inconclusive; FEN1 inh-2: 37.9*

How did O=C(NCCCO)c1ccc2nc(-c3ccco3)c(-c3ccco3)nc2c1 do in these assays?
FEN1 inh-1: 12.6µM*; APE1 inh: inconclusive; BLM helicase inh-1: -29.7%; RECQ1 inh-1: inconclusive; WRN helicase inh-1: inconclusive; RECQ1 inh-2: -10.4%; FEN1 inh-2: 67.5*

Results for O=C(O)Cc1c[nH]c2cccc(O)c12 ?
FEN1 inh-1: 50.1µM*; APE1 inh: 15.8µM*; BLM helicase inh-1: -4.1%; RECQ1 inh-1: 31.6µM*; WRN helicase inh-1: inconclusive; RECQ1 inh-2: -16.8%; FEN1 inh-2: 47.8*

Results for O=C(Nc1cccc(S(=O)(=O)NC2=NCCC2)c1)c1cc(-c2ccco2)nc2ccccc12 ?
FEN1 inh-1: inconclusive; APE1 inh: 7.94µM*; BLM helicase inh-1: 10µM*; RECQ1 inh-1: 11.2µM*; WRN helicase inh-1: inconclusive; RECQ1 inh conf: 14.1µM*; RECQ1 ADP FP: 39.8µM*; RECQ1 inh-2: inconclusive; FEN1 inh-2: 75.7*
